From PubChem BioAssay
A selection: hits, their analogues and other compounds. The true share with any hit is near 2%.
Gli-Sufu antag = antagonists of Gli-Sufu signaling | Sufu-KO-LIGHT fibroblasts, Gli luciferase reporter luminescence | inhibition, % at 5 µM | 340,000 compounds, 0.74% hits | AID 588413;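 active = inhibition above about 55%, limit read from the data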;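 also: 0% = DMSO-treated cells and 100% = wells with medium but no cells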
NR2F2 inh = NR2F2 (human) inhibition, primary screen | inhibition, % at 8.6 µM | HEK293T NGFI-A luciferase reporter, luminescence | 370,000 compounds, 0.7% hits | AID 686940;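 active = inhibition above a per-plate cutoff, mean inhibition of test wells between control levels plus 3 SD, cut at about 38% in these data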;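 also: cells cotransfected with COUP-TFII expression vector driving the NGFI-A reporter; 0% = median of COUP-TF2 test wells and 100% = reporter-only cells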
Target sequence (P24468 whole entry, looked up): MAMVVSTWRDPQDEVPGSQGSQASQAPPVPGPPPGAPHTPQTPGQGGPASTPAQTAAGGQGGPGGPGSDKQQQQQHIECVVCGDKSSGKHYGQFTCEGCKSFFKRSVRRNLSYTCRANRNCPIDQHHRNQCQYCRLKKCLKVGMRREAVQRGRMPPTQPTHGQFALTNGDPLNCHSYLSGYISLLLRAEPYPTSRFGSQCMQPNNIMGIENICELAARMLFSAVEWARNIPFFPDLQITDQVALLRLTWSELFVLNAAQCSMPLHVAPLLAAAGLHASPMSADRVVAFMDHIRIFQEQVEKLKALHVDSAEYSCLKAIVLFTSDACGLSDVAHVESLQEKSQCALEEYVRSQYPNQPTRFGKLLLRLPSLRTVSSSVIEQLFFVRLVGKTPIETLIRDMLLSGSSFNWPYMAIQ
GalR3 antag = antagonists of human GalR3; inhibition, % at 3 µM; HEK293 GalR3-CNG cAMP membrane potential fluorescence; galR3 body fused to GalR1 C-terminus; AID 651719; O60755; 360,000 compounds, 0.44% hits;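 active = inhibition above the screen-wide average plus 3 SD, cut at about 13% in these data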;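 also: forskolin and galanin both at EC90 stimulate the cells; cAMP rise reported by CNG channel membrane potential dye signal; 0% = forskolin plus galanin with DMSO and 100% = forskolin alone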
Jurkat NFkB inh = lowers PMA/ionomycin-induced NF-kB signal in Jurkat cells | PMA/ionomycin-induced NF-kB luciferase reporter, luminescence | inhibition, % at 4 µM | 330,000 compounds, 0.53% hits; in the data active = inhibition above about 50%
697 NFkB inh = inhibitors of the PMA/ionomycin-induced NF-kB reporter in 697 B cells; 330,000 compounds, 0.33% hits; AID 435022; 697 B-cell NF-kB luciferase reporter, 16 h; inhibition, % at 4 µM; in the data active = inhibition above about 35%
VP16 Luc counter = inhibits VP16 reporter, flagging COUP-TFII antagonist hits. 2,500 compounds, 25% hits. inhibition, % at 8.5 µM. HEK293 Gal4-VP16 luciferase reporter, luminescence. shares compounds with NR2F2 inh; in the data active = inhibition above about 13%
COUP-TFII conf = COUP-TFII (NR2F2) inhibition, confirmation assay | inhibition, % at 8.5 µM | shares compounds with NR2F2 inh | HEK293 NGFI-A luciferase reporter, luminescence | 2,500 compounds, 45% hits | AID 687008;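 active = mean inhibition over three repeats above a set limit taken from the earlier primary screen, cut at about 38% in these data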;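 also: 100% = cells given the luciferase reporter alone without the COUP-TF2 vector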
* marks the source's active call; other numbers are inactive results; · = no result shown.

SMILES	Gli-Sufu antag	NR2F2 inh	GalR3 antag	Jurkat NFkB inh	697 NFkB inh	VP16 Luc counter	COUP-TFII conf
COC(=O)[C@]12C[C@H](CC(=O)NCCc3ccccc3OC)C(=O)N(CCc3ccc(OC)c(OC)c3)C1=C[C@H](C(C)C)O[C@@H]2C1CC1	·	-13	·	·	·	·	·
CC(=O)N1CCSc2ccc(S(=O)(=O)Nc3cccc(C)c3)cc21	17	37*	-10	17	-57	-5	7
O=C(c1cc(COc2ccc3ncccc3c2)on1)N1CCCCCC1	48	43*	41*	34	-25	4	49*
Cn1cc(C2(C)CCOc3ccccc32)c2ccccc21 (stereo not given)	·	-21	·	·	·	·	·
C=CC(=O)N1C/C(=C/c2ccc(F)cc2)C(=O)/C(=C\c2ccc(F)cc2)C1	12	106*	-2	·	·	86*	104*
COc1cc(C(=O)Oc2cccc(Nc3ncnc4ccccc34)c2)cc(OC)c1OC	5	61*	-6	-7	-75	-4	49*
COC(=O)C[C@@H]1CC[C@H]2[C@H](COc3ccc(NC(=O)Nc4ccc(C#N)cc4)cc3C(=O)N2C)O1	·	4	·	·	·	·	·
COc1ccccc1CCC[C@H](CCS(=O)(=O)C(C)C)CC1CCCCC1	·	13	·	·	·	·	·
O=c1[nH]c(SCc2ccc(Cl)cc2)nc2c1CCC2	20	-1	-3	0	-30	·	·
NC1=C(Br)C(=O)c2ncccc2C1=O	85*	81*	-3	·	·	92*	93*
COc1ccc(S(=O)(=O)Nc2cc(Sc3ncn[nH]3)c(O)c3ccccc23)cc1	·	67*	-10	·	·	13*	20
COC(=O)C1=C(C)N(Cc2ccccc2C(F)(F)F)C(=NCc2cc(OC)c(OC)c(OC)c2)NC1c1ccc(Cl)cc1 (stereo not given)	·	41*	-3	·	·	-10	-1
Nc1nc(Cl)cc(NCCc2ccc(O)cc2)n1	27	3	-4	-6	-26	·	·
Cc1cc(=O)n(-c2ccc(C(=O)O)cc2)[nH]1	-2	15	-1	-2	-28	·	·
Cc1cccc(NS(=O)(=O)c2ccc(NC(=O)N3CCCCC3)cc2)c1	13	48*	2	21	-21	2	16
N=c1c(C(=O)NC2CCCC2)cc2c(=O)n3ccccc3nc2n1CC1CCCO1 (stereo not given)	4	-17	-3	11	10	·	·
CCOC(=O)[C@@]12CCCC=C1N(CCc1ccc(Cl)cc1)C(=O)[C@H]2CC(=O)NCc1ccc(C)o1	·	21	·	·	·	·	·
COc1ccc(CNC(=O)COC(=O)c2n[nH]c3ccccc23)cc1	-2	9	-1	4	1	·	·
CN1c2ccccc2C(C)(C)[C@]12C=Cc1cc(O)ccc1O2	49	43*	-4	27	-95	-7	3
COc1ccc(NC(=O)Cn2cc(C(C)=O)c3ccccc32)cc1	44	48*	-6	6	-41	-1	21
COc1ccc(S[C@]2(C(=O)N3CCCC3)CC(=O)N(C(=O)C3CC3)[C@@H]2c2ccc(OC)cc2)cc1	·	-4	·	·	·	·	·
CCc1ccc(NC(=O)c2ccc(F)c(S(=O)(=O)NCC3COc4ccccc4O3)c2)cc1 (stereo not given)	0	38*	-3	9	-36	-4	13
COC(=O)c1cc(-c2ccc3ccccc3c2)c(=O)n2c1CCC2	·	13	·	·	·	·	·
CNS(=O)(=O)c1ccc2c3c(cccc13)C(=O)N2C	5	-17	-6	5	9	·	·
CCOC(=O)CC[C@@]1(C(=O)OCC)C[C@@H](CC(=O)NCCc2ccccc2OC)C(=O)N2CCCC=C21	·	-33	·	·	·	·	·
SMILES	Gli-Sufu antag	NR2F2 inh	GalR3 antag	Jurkat NFkB inh	697 NFkB inh	VP16 Luc counter	COUP-TFII conf
O=C(Nc1ccc(N2CCCC2)c(Cl)c1)c1cccnc1	-79	-22	-3	-6	-3	·	·
Cc1nc(C)c(-c2ccc(SCC(=O)Nc3cccc(Cl)c3)nn2)s1	4	53*	0	15	5	-10	19
O=C(NC1CCCCN(Cc2cccc(C(F)(F)F)c2)C1=O)c1ccc(COc2ccccc2)cc1 (stereo not given)	·	66*	·	·	·	10	62*
CCCNC1=C(N(C(C)=O)c2cccc(F)c2)C(=O)c2ccccc2C1=O	85*	57*	-4	·	·	12	-2
N#Cc1ccccc1N1CCN(C(=O)C2CCN(c3ncnc4c3sc3cccc(F)c34)CC2)CC1	·	58*	·	·	·	-8	28
CCCCN(CC)CCNC(=O)c1cc2c(C)nc3ccccc3c2o1	18	0	·	-8	13	·	·
